Sequences and labels used below:
B1: ENSG00000069329:stop:overlap|stop_codon|ENSG00000069329|stop_codon|NA|stop_codon (ssRNA)
RNA: GGGAGUUCUACAGUCCGACGAUCUGGAGAAGGGGCCCCACAGACCGUUCGGGAUUAAGACCAGCCCGAUUUGGCCUGCGGGAUAGGGGACAGCAGGAGGAAGGCCGCGGGCAGGCUGAUCCGGGCCGGGGUGGGCGGCGGCUCCAACAGAGGAUUGAGCAUCA
B2: chr16:58599380:58599482:-|5pUTR|ENSG00000125107|unk|total|mutant (ssRNA)
RNA: GGGAGUUCUACAGUCCGACGAUCCAGAACAGAGUAAGACCCCUGGUAAAGAAGAACUGAAGAUAUUAUACAGAUACCAGAUACCGCCUAAUUACAAAGAAAGCAUUAACCUGCCUCUGAGGUGACUAAAGGGGAAUAAUGGUGCAACAGAGGAUUGAGCAUCA
B3: chr11:113276125:113276317:+|3pUTR|ENSG00000149294|msi1|FALSE|unique (ssRNA)
RNA: GGGAGUUCUACAGUCCGACGAUCGUCCGUGUAAAAUAGCUGCCUUUUAUUUUUUAAGGUAACAAAUACCACCUAGAGGUAGGUAGGAUCAUCCCACGCUUGCUUUAGCACAGGACAACUUUACAAAACAUGAUUGUUUACAGCCAACAGAGGAUUGAGCAUCA
B4: chr14:53038166:53038268:-|3pUTR|ENSG00000100523|unk|total|mutant (ssRNA)
RNA: GGGAGUUCUACAGUCCGACGAUCGAGCUUUUGGCAGAGUCUUCGGGGUUUUCCCGGUAUAAAAUCAUAUCAGCGAAGAGAGCCCGUUUGAUUUCUUUUCCCAGUUGGAUGCCUUUUAUUUAUUUCUCUUGCCUGAUUGCUCUACAACAGAGGAUUGAGCAUCA
B5: chr2:39051162:39051270:-|CDS|ENSG00000115904|unk|total|mutant (ssRNA)
RNA: GGGAGUUCUACAGUCCGACGAUCAAAUAUAUUCCGUCGCACCGCCGAUAUACAUGAACUCCGUGUAAAGUUACUGGGCCAUACCGAAGAUACAGCCGAAAUGACAGAUGAAGGCAGUCCCCAUCCACCCGCCGGAAGCUGCUUCAACAGAGGAUUGAGCAUCA
B6: chr9:96818597:96818698:-|CDS|ENSG00000196597|unk|FALSE|unique (ssRNA)
RNA: GGGAGUUCUACAGUCCGACGAUCGGAGAAACCAUUCGAAUGUCAUGAAUGUGGGAAAUCUUUUAACUAUAAGUCAAUCCUCAUAGUGCAUCAGAGAACUCACACAGGGGAGAAACCUUUUGAAUGUAAUGAAUGCGGGAAAUCCAACAGAGGAUUGAGCAUCA
B7: chr10:128104542:128104643:-|CDS|ENSG00000148773|msi1|total|mutant (ssRNA)
RNA: GGGAGUUCUACAGUCCGACGAUCAAGUGAUGAGAAAAAUAUCAACACAUUUGUGGAAACUCCAGUGCAGAAACUGGACCUGCCCGGAAAUUUACCUGGCAGCAAGAGACAGCCACAGACUCCUAAGGAAAAGGCUGAGGCUCUCAACAGAGGAUUGAGCAUCA
B8: chr4:138167974:138168075:-|3pUTR|ENSG00000151012|msi1|total|mutant (ssRNA)
RNA: GGGAGUUCUACAGUCCGACGAUCCACAAAAUCUGCAUUGUCCAUGUGAGUAAAGUAAAAUAAUUCCUGUUAUUUUUUUCUGUCCGAAAUAAGUAUGGAGGAUAUGUUUUUAAAAAUUUAUGAGUUAAUUGAAAUAUCCAUAUACAACAGAGGAUUGAGCAUCA
B9: chr5:38481646:38481747:-|CDS|ENSG00000113594|unk|total|mutant (ssRNA)
RNA: GGGAGUUCUACAGUCCGACGAUCCAGACCUCAGGCCAAUGUAAAUACAUGGAAUUCCGUGUCUCCAGACUCUCCCCGAUCCACCGACAGCAACAGUGAGAUUGUCUCAUUUGGAAGUCCAUGCUCCAUUAAUUCCCGACAAUUCAACAGAGGAUUGAGCAUCA
B10: chr13:69700593:69701701:-|three_prime_utr|ENSG00000150361|control|control|control (ssRNA)
RNA: GGGAGUUCUACAGUCCGACGAUCUUGAAUGGCAAGAAUGAGAACUUCCAGAGAUGAAAACUCUUCAAGAACAAGGAUCUCUGUAGCGUUACCUACUGAUGUUGAAAGAGUUAGUAGAUCAAACAGAAUAGUAGGAAACAAGAACAACAGAGGAUUGAGCAUCA
B11: ENSG00000198589:be:win_251|CDS|ENSG00000198589|bound_else_gene|NA|bound_elsewhere_windowed (ssRNA)
RNA: GGGAGUUCUACAGUCCGACGAUCUCAUUAUCCAAGAAGGUGAGAGUAUUAACUGCAUGGUGGACCUACUGGAAAAAUGUGACAUUACGUGCCAAGCAGAAGUCUGGAGCAUGUUUACAGCCAUUCUGAAGAAAAGCAUACGGACAACAGAGGAUUGAGCAUCA
B12: chr11:27368498:27368690:-|CDS|ENSG00000205213|msi1|FALSE|unique (ssRNA)
RNA: GGGAGUUCUACAGUCCGACGAUCACCCCUUUGUUUGCCAUUUCCUACAGGUGAAACGCCAUCAUUAGGAUUCACUGUAACGUUAGUGCUAUUAAACUCACUAGCAUUUUUAUUAAUGGCCGUUAUCUACACUAAACUAUACUGCAACAGAGGAUUGAGCAUCA
B13: chr7:123692404:123692516:-|CDS|ENSG00000106299|unk|FALSE|unique (ssRNA)
RNA: GGGAGUUCUACAGUCCGACGAUCCCUGCCUUCUGAUGGGGACCAUCAGGUUCCAACUACUGCAGGAAACAAAGCAGCUCUUUUAGAUCAAAUUAGAGAGGGUGCUCAGCUAAAAAAAGUGGAGCAGAACAGUCGGCCAGUGUCCAACAGAGGAUUGAGCAUCA
B14: chr5:139396562:139396955:-|CDS|ENSG00000170469|control|control|control (ssRNA)
RNA: GGGAGUUCUACAGUCCGACGAUCAGGGGUCCACAAGGUGGGGGCUUGUAGCCUAGGGGAGGAGCUGGGUCUUUGUUGUCUGGUAGGCACCACCGCUUCCUUUGGGUAUUUAAUCCCUUCCUAUAUAAACAGCCCUGGUUACCCCAACAGAGGAUUGAGCAUCA

Over roughly 5,800 sequences, “enrichment r” has its median near 0.54; the highest 2% begin near 16. The sample holds the highest values, similar sequences and a random draw of the others, so the mix is not that of the screen.

This assay deals with MSI1 full-length (mouse, UniProt Q61474 1-362). Put plainly: nsRBNS (natural sequence RNA bind-n-seq); RBNS binding buffer (assumed for nsRBNS): 25 mM Tris pH 7.5, 150 mM KCl, 3 mM MgCl2, 0.01% Triton X-100, 500 ug/ml BSA, 20 U/ml SUPERase-In, 4 C; UNK is unkempt and MSI1 is Musashi-1; names of the RNAs are library labels; protein concentration not given here; high values mean tight binding.
MSI1 full-length, sequence (Q61474 whole entry): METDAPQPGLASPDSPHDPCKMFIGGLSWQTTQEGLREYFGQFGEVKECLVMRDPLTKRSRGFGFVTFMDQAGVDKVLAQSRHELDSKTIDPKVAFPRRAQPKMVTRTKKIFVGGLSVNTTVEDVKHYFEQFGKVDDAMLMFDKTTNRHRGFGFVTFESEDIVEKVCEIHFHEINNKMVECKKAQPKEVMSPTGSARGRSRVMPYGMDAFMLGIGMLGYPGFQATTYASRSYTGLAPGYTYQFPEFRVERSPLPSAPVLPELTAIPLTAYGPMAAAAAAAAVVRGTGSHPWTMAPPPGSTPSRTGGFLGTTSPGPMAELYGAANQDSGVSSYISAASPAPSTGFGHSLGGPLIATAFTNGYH
B1 came in with a binding signal of 0.367 enrichment R.
Molecule B2 returned a binding signal of 0.791 enrichment R.
Turning to B3, the binding signal is 0.716 enrichment R.
The value for B4 was 0.36 enrichment R; that for B5 was 0.566 enrichment R; that for B6 was 0.426 enrichment R.
In turn, B7 yielded a binding signal of 0.365 enrichment R.
B8 yielded a binding signal of 0.651 enrichment R.
In turn, B9 yielded a binding signal of 0.459 enrichment R.
As to B10, the binding signal is 4.13 enrichment R.
Regarding B11, the binding signal worked out at 0.303 enrichment R.
The molecule B12 came in with a binding signal of 1.09 enrichment R.
B13 returned a binding signal of 0.703 enrichment R.
The molecule B14 came in with a binding signal of 1.74 enrichment R.

The values above are taken from PMC12136788.
